Measured values: the supplement of paper PMC7411054
Where a name gives a salt, the structure may show the parent alone.

Tests used:
Test in all cases: phenotypically active (imaging signature differs from DMSO and reproducible) at any of 0.3-9 uM (binary (1 = active, 0 = inactive)); higher = active
Settings in all cases: treatment time: 24 h
[1] = test system: A549-ACTB-RAB5A
Method in brief: (§1)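 Phenotypic activity depended on meeting both a deviation and a reproducibility criterion. The fifteen gene-edited A549, HepG2 and WPMY1 reporter lines were treated at 0.3, 1, 3 or 9 µM for 24 h, four wells each, then imaged live with features normalised to solvent control wells. Deviation required ≥3 of 4 wells past the 95th percentile of control Euclidean distances, and reproducibility a median replicate Pearson correlation above the 95th percentile of non-replicates.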

[2] = test system: A549-CANX-COX4
Method in brief: as §1

[3] = test system: A549-GM130-SQSTM1
Method in brief: as §1

[4] = test system: A549-TP53BP1-CLTA
Method in brief: as §1

[5] = test system: A549-TUBA1B-RELA
Method in brief: as §1

[6] = test system: HepG2-ACTB-RAB5A
Method in brief: as §1

[7] = test system: HepG2-CANX-COX4
Method in brief: as §1

[8] = test system: HepG2-GM130-SQSTM1
Method in brief: as §1

[9] = test system: HepG2-TP53BP1-CLTA
Method in brief: as §1

[10] = test system: HepG2-TUBA1B-RELA
Method in brief: as §1

[11] = test system: WPMY1-ACTB-RAB5A
Method in brief: as §1

[12] = test system: WPMY1-CANX-COX4
Method in brief: as §1

[13] = test system: WPMY1-GM130-SQSTM1
Method in brief: as §1

[14] = test system: WPMY1-TP53BP1-CLTA
Method in brief: as §1

[15] = test system: WPMY1-TUBA1B-RELA
Method in brief: as §1

Measured: phenotypically active

C[C@H](Cc1cc2c(c(C(N)=O)c1)N(CCCO)CC2)NCCOc1ccccc1OCC(F)(F)F [silodosin]
inactive: [1] 0 | [2] 0 | [3] 0 | [4] 0 | [5] 0 | [6] 0 | [7] 0 | [8] 0 | [9] 0 | [10] 0 | [11] 0 | [12] 0 | [13] 0 | [14] 0 | [15] 0

O=[N+]([O-])c1c(Nc2cc(F)cc(Cl)c2)ccc2nonc12
inactive: [1] 0 | [2] 0 | [3] 0 | [4] 0 | [5] 0 | [6] 0 | [7] 0 | [8] 0 | [9] 0 | [10] 0 | [11] 0 | [12] 0 | [13] 0 | [14] 0 | [15] 0

C=C1C[C@@]23CCC4[C@@](C)(CCC[C@@]4(C)C(=O)O[C@@H]4O[C@H](CO)C(O)[C@H](O)C4O)C2CC[C@@]1(O[C@H]1O[C@H](CO)C(O)[C@H](O)[C@H]1O[C@@H]1O[C@H](CO)[C@@H](O)[C@H](O)[C@H]1O)C3 (stereo not given in full) [Stevioside]
inactive: [1] 0 | [2] 0 | [3] 0 | [4] 0 | [5] 0 | [6] 0 | [7] 0 | [8] 0 | [9] 0 | [10] 0 | [11] 0 | [12] 0 | [13] 0 | [14] 0 | [15] 0

CC(C)C(=O)SCCCCC[C@H](NC(=O)OC(C)(C)C)C(=O)NC12CC3CC(CC(C3)C1)C2
inactive: [1] 0 | [2] 0 | [3] 0 | [4] 0 | [5] 0 | [6] 0 | [7] 0 | [8] 0 | [9] 0 | [10] 0 | [11] 0 | [12] 0 | [13] 0 | [14] 0 | [15] 0

CN(C)C(=N)NC(=N)N [Metformin hydrochloride]
inactive: [1] 0 | [2] 0 | [3] 0 | [4] 0 | [5] 0 | [6] 0 | [7] 0 | [8] 0 | [9] 0 | [10] 0 | [11] 0 | [12] 0 | [13] 0 | [14] 0 | [15] 0

O=C(O)CCCc1ccccc1 [Sodium 4-Phenylbutyrate]
inactive: [1] 0 | [2] 0 | [3] 0 | [4] 0 | [5] 0 | [6] 0 | [7] 0 | [8] 0 | [9] 0 | [10] 0 | [11] 0 | [12] 0 | [13] 0 | [14] 0 | [15] 0

O=C(O)c1ccc(N2N=C(Cc3ccccc3)/C(=C/c3ccc(-c4ccccc4F)o3)C2=O)cc1
inactive: [1] 0 | [2] 0 | [3] 0 | [4] 0 | [5] 0 | [6] 0 | [7] 0 | [8] 0 | [9] 0 | [10] 0 | [11] 0 | [12] 0 | [13] 0 | [14] 0 | [15] 0

COc1ccc2c3c([nH]c2c1)[C@H]1C[C@H]2[C@H](C[C@@H](O)[C@H](OC)[C@H]2C(=O)O)CN1CC3 [Reserpinic acid hydrochloride]
inactive: [1] 0 | [2] 0 | [3] 0 | [4] 0 | [5] 0 | [6] 0 | [7] 0 | [8] 0 | [9] 0 | [10] 0 | [11] 0 | [12] 0 | [13] 0 | [14] 0 | [15] 0

NCCc1ccc(O)c(O)c1 [dopamine]
inactive: [1] 0 | [2] 0 | [3] 0 | [4] 0 | [5] 0 | [6] 0 | [7] 0 | [8] 0 | [9] 0 | [10] 0 | [11] 0 | [12] 0 | [13] 0 | [14] 0 | [15] 0

CC(COc1ccccc1)N(CCCl)Cc1ccccc1 (stereo not given) [phenoxybenzamine]
inactive: [1] 0 | [2] 0 | [3] 0 | [4] 0 | [5] 0 | [6] 0 | [7] 0 | [8] 0 | [9] 0 | [10] 0 | [11] 0 | [12] 0 | [13] 0 | [14] 0 | [15] 0

OCCn1cc(-c2cnc3nnn(Cc4ccc5ncccc5c4)c3n2)cn1
inactive: [1] 0 | [2] 0 | [3] 0 | [4] 0 | [5] 0 | [6] 0 | [7] 0 | [8] 0 | [9] 0 | [10] 0 | [11] 0 | [12] 0 | [13] 0 | [14] 0 | [15] 0

CCOC(=O)[C@H](CCc1ccccc1)N[C@@H](C)C(=O)N1[C@H](C(=O)O)C[C@@H]2CCC[C@@H]21 [ramipril]
inactive: [1] 0 | [2] 0 | [3] 0 | [4] 0 | [5] 0 | [6] 0 | [7] 0 | [8] 0 | [9] 0 | [10] 0 | [11] 0 | [12] 0 | [13] 0 | [14] 0 | [15] 0

CCCCCC1CC1CC1CC1CCCCCCCC(=O)O (stereo not given)
inactive: [1] 0 | [2] 0 | [3] 0 | [4] 0 | [5] 0 | [6] 0 | [7] 0 | [8] 0 | [9] 0 | [10] 0 | [11] 0 | [12] 0 | [13] 0 | [14] 0 | [15] 0

CCCCCOC(=O)Nc1nc(=O)n([C@@H]2O[C@H](C)[C@@H](O)[C@H]2O)cc1F [capecitabine]
inactive: [1] 0 | [2] 0 | [3] 0 | [4] 0 | [5] 0 | [6] 0 | [7] 0 | [8] 0 | [9] 0 | [10] 0 | [11] 0 | [12] 0 | [13] 0 | [14] 0 | [15] 0

CCCNC(C)C(=O)Nc1c(C)csc1C(=O)OC (stereo not given) [articaine]
inactive: [1] 0 | [2] 0 | [3] 0 | [4] 0 | [5] 0 | [6] 0 | [7] 0 | [8] 0 | [9] 0 | [10] 0 | [11] 0 | [12] 0 | [13] 0 | [14] 0 | [15] 0

CCN[C@H]1C[C@H](C)S(=O)(=O)c2sc(S(N)(=O)=O)cc21 [dorzolamide]
inactive: [1] 0 | [2] 0 | [3] 0 | [4] 0 | [5] 0 | [6] 0 | [7] 0 | [8] 0 | [9] 0 | [10] 0 | [11] 0 | [12] 0 | [13] 0 | [14] 0 | [15] 0

C[C@@H]1C(=O)O[C@H]2C[C@@]34[C@H]5C[C@@H](C(C)(C)C)[C@]36[C@@H](OC(=O)[C@@H]6O)O[C@@]4(C(=O)O5)[C@]21O [Ginkgolide A]
inactive: [1] 0 | [2] 0 | [3] 0 | [4] 0 | [5] 0 | [6] 0 | [7] 0 | [8] 0 | [9] 0 | [10] 0 | [11] 0 | [12] 0 | [13] 0 | [14] 0 | [15] 0

NCCCC(O)(P(=O)(O)O)P(=O)(O)O [alendronate]
inactive: [1] 0 | [2] 0 | [3] 0 | [4] 0 | [5] 0 | [6] 0 | [7] 0 | [8] 0 | [9] 0 | [10] 0 | [11] 0 | [12] 0 | [13] 0 | [14] 0 | [15] 0

C[C@@H]1O[C@@H](O[C@H]2C(=O)c3c(O)cc(O)cc3O[C@@H]2c2ccc(O)c(O)c2)[C@H](O)[C@H](O)[C@H]1O [Astilbin]
inactive: [1] 0 | [2] 0 | [3] 0 | [4] 0 | [5] 0 | [6] 0 | [7] 0 | [8] 0 | [9] 0 | [10] 0 | [11] 0 | [12] 0 | [13] 0 | [14] 0 | [15] 0

C[C@H](NC(=O)CCc1nc2ccccc2c(=O)[nH]1)c1ccccc1
inactive: [1] 0 | [2] 0 | [3] 0 | [4] 0 | [5] 0 | [6] 0 | [7] 0 | [8] 0 | [9] 0 | [10] 0 | [11] 0 | [12] 0 | [13] 0 | [14] 0 | [15] 0

O=C(Nc1cccnn1)N1CCN(c2nccc(-c3ccc(F)c(F)c3)n2)CC1
inactive: [1] 0 | [2] 0 | [3] 0 | [4] 0 | [5] 0 | [6] 0 | [7] 0 | [8] 0 | [9] 0 | [10] 0 | [11] 0 | [12] 0 | [13] 0 | [14] 0 | [15] 0

CNC(=O)COC(=O)NCCC1CCN(c2cccc(C)n2)CC1
inactive: [1] 0 | [2] 0 | [3] 0 | [4] 0 | [5] 0 | [6] 0 | [7] 0 | [8] 0 | [9] 0 | [10] 0 | [11] 0 | [12] 0 | [13] 0 | [14] 0 | [15] 0

NCCNS(=O)(=O)c1ccc(Cl)c2ccncc12 [CKI 7 dihydrochloride]
inactive: [1] 0 | [2] 0 | [3] 0 | [4] 0 | [5] 0 | [6] 0 | [7] 0 | [8] 0 | [9] 0 | [10] 0 | [11] 0 | [12] 0 | [13] 0 | [14] 0 | [15] 0
